# According to PubChem BioAssay (Tox21):
# Records with an inconclusive call do not appear. Calls of active or inactive are those of the source. Calls come from the whole dose curve; as a rule, active = well fitted cell-killing curve with a large enough effect in the repeat runs; inconclusive = weak or mixed curves, or effect the other way; inactive = flat fitted curve, though single readings scatter.
# Assay: cAMP Responsive Elements (CRE) small molecule agonists, cell-based qHTS assay: qHTS cell viability counter screen (AID 2060914);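 note: viability read after 3 h of compound exposure; nearly all actives have a fitted effect of over 50% in size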
# Settings: CRE-bla HEK293T viability, CellTiter-Glo luminescence, 5 h; series mostly up to 92.4 µM; activity change, negative = cytotoxicity: at the top concentration
# Text: National Center for Advancing Translational Sciences [NCATS]
# Division of Preclinical Innovation [DPI]
# U.S. Environmental Protection Agency [EPA]
# National Institutes of Environmental Health Sciences [NIEHS]
# National Toxicology Program [NTP]
# U.S. Food and Drug Administration [FDA]
# CREB (cyclic-AMP Responsive Element Binding Protein) is a cellular transcription factor. It binds to certain DNA sequences called cAMP Responsive Elements (CRE) and regulates the transcription of the genes. […] This cell line can be used to find agonists/antagonists of the cyclic AMP signaling pathway. The activation of the report gene under culture conditions can be detected by fluorescence intensity. This cell line has been used to screen the Tox21 10K compound library to identify agonists that induce oxidative stress. The cytotoxicity of the Tox21 compound library against the CRE-bla cell line was tested in parallel by measuring the cell viability using CellTiter-Glo assay (Promega, Madison, WI) in the same wells.
# Tox21 Assay Protocol Summary:
# CRE-bla Hek 293T cells were suspended in assay medium (DMEM containing 10% dialyzed FBS, 0.1 mM NEAA, 1 mM sodium pyruvate and 25 mM HEPES) and dispensed at 2,000 cells/5 uL /well into 1536-well black wall/clear bottom plates using a Multidrop Combi (ThermoFisher Scientific, Waltham, MA) dispenser. After the assay plates were incubated at 37 C/5% CO2 for 18 hrs, 23 nL of compounds dissolved in DMSO, positive controls or DMSO only was transferred to the assay plate by a pintool workstation (Kalypsys, San Diego, CA). After the plates were incubated at 37 C/5% CO2 for 3 hrs, 1 uL of LiveBLAzer B/G FRET substrate (Invitrogen, Carlsbad, CA) was added to each well using Bioraptr Flying Reagent Dispenser (FRD, Aurora Discovery, San Diego, CA). The plates were incubated at room temperature for 2 h, then fluorescence intensities were measured using an Envision plate reader (PerkinElmer, Shelton, CT) at Excitation 405nm, Emission 460nm and 530nm. The % activity was determined from the ratio of 460nm/530nm. For cell viability readout that measures cytotoxicity, 4 uL /well of CellTiter-Glo reagent was added into the assay plates using Bioraptr FRD. After 30 min incubation at room temperature, the luminescence intensity in the assay plates was measured using a ViewLux (PerkinElmer, Shelton, CT) plate reader.
# % is set by controls: 0 for no effect and ±100 for the full control effect.
SMILES,"activity change, negative = cytotoxicity",Potency
CSc1c(Cl)c(Cl)c(Cl)c(Cl)c1Cl,-3.82% (inactive),–
Cc1ccc(N=Nc2c(O)c(C(=O)O)cc3ccccc23)c(S(=O)(=O)O)c1,12.2% [at 42.5 µM] (inactive),–
C=CCCC(=O)/C=C/C1C(C)=CCCC1(C)C (stereo not given),2.94% (inactive),–
C[C@@H]1C[C@H]2[C@@H]3C[C@H](F)C4=CC(=O)C=C[C@]4(C)[C@@]3(F)[C@@H](O)C[C@]2(C)[C@@]1(O)C(=O)CO,13.5% [at 42.5 µM] (inactive),–
Cc1c(C(N)=O)cc([N+](=O)[O-])cc1[N+](=O)[O-],–,inactive
O=C(CC(=O)c1ccccc1)c1ccccc1,-11.1% (inactive),–
CCC(C)N (stereo not given),-11.4% (inactive),–
CC(CO)CO,1.13% (inactive),–
CCC(C)c1cc(C(C)(C)C)c(O)c(C(C)(C)C)c1 (stereo not given),-3.46% (inactive),–
C[C@@H](O)[C@H](N)C(=O)O,-10.8% [at 18.9 µM] (inactive),–
Nc1ccc2ccccc2c1S(=O)(=O)O,-11.9% (inactive),–
CC1CCC(C(C)(C)S)C(=O)C1 (stereo not given),0.901% (inactive),–
CC(C)O.CC(C)O.CCOC(=O)/C=C(\C)O.CCOC(=O)/C=C(\C)O.[Ti],5.15% (inactive),–
NC(=O)C1(N2CCCCC2)CCN(CCCN2c3ccccc3CCc3ccc(Cl)cc32)CC1,-14% [at 42.5 µM] (inactive),–
NC(=O)n1c(O)c(C(=O)c2cccs2)c2cc(Cl)ccc21,-6.91% [at 42.5 µM] (inactive),–
O=C(C1CCCCC1)N1CC(=O)N2CCc3ccccc3C2C1 (stereo not given),–,inactive
c1cc(N(CC2CO2)CC2CO2)ccc1Cc1ccc(N(CC2CO2)CC2CO2)cc1 (stereo not given),0.645% (inactive),–
COc1ccc(C(=O)c2ccc(C)cc2)c(O)c1,-11.1% (inactive),–
CC1(C)CC(OC(=O)CCCCCCCCC(=O)OC2CC(C)(C)NC(C)(C)C2)CC(C)(C)N1,1.68% [at 18.9 µM] (inactive),–
CC(C)CC(C)(C)C,1.72% (inactive),–

SMILES,"activity change, negative = cytotoxicity",Potency
O=C1CCCc2c(O)cccc21,-4.48% [at 42.5 µM] (inactive),–
O=c1[nH]cc(F)c(=O)[nH]1,–,inactive
CCC(C)(CCC(C)C)C(=O)O (stereo not given),9.69% (inactive),–
C=CC(=O)OCC(Br)CBr (stereo not given),1.14% (inactive),–
NCCCC(O)(P(=O)(O)O)P(=O)(O)O,0.867% [at 42.5 µM] (inactive),–
NCCNCCN,-18.6% (inactive),–
N[C@@H](CS)C(=O)O,13.3% (inactive),–
c1cc[nH]c1,14.6% (inactive),–
NCC(=O)CCC(=O)O,-1.29% [at 42.5 µM] (inactive),–
OCCCCCCCCCCCCBr,-0.726% (inactive),–
COc1cccc(OC)c1C(=O)O,9.51% (inactive),–
OC[C@H]1O[C@@H]2O[C@H]3[C@H](O)[C@@H](O)[C@@H](O[C@H]4[C@H](O)[C@@H](O)[C@@H](O[C@H]5[C@H](O)[C@@H](O)[C@@H](O[C@H]6[C@H](O)[C@@H](O)[C@@H](O[C@H]7[C@H](O)[C@@H](O)[C@@H](O[C@H]1[C@H](O)[C@H]2O)O[C@@H]7CO)O[C@@H]6CO)O[C@@H]5CO)O[C@@H]4CO)O[C@@H]3CO,-11.9% (inactive),–
CCC(=O)C(=O)CC,-11.8% (inactive),–
Cc1cccc(N(C)C)c1,0.0317% (inactive),–
OCCC(F)(F)C(F)(F)C(F)(F)C(F)(F)C(F)(F)C(F)(F)C(F)(F)C(F)(F)F,10.3% (inactive),–
Cc1ncc([N+](=O)[O-])n1CC(C)O (stereo not given),-4% [at 42.5 µM] (inactive),–
O=C1C(CCS(=O)c2ccccc2)C(=O)N(c2ccccc2)N1c1ccccc1 (stereo not given),1.17% [at 42.5 µM] (inactive),–
CC(C)CC(=O)N[C@H](C(=O)N[C@H](C(=O)N[C@@H](CC(C)C)[C@@H](O)CC(=O)N[C@@H](C)C(=O)N[C@@H](CC(C)C)[C@@H](O)CC(=O)O)C(C)C)C(C)C,-0.213% [at 42.5 µM] (inactive),–
NNC(=O)OCc1ccccc1,15.1% (inactive),–
COC(=O)c1ccc(C(=O)OC)cc1,–,inactive
